Screening results from PubChem.
DAX1 inh-1 – DAX1 (NR0B1) inhibitors on StAR promoter, primary screen, cell-based, luminescence, SF-1 (NR5A1), full-length DAX-1; HEK293T StAR-luciferase reporter, SF-1/DAX-1 repression relief; AID 652010, 2013; inhibition, % at 6.8 µM; hit rate 1.1% among 370,000;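 active = inhibition above the mean over all tested compounds plus 3 SD, cut at about 3.6% in these data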;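 note: 0% = DAX-1 cells with DMSO and 100% = cells lacking DAX-1 with DMSO; higher inhibition means more luminescence from relief of DAX-1 repression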
hgDAF12 agonist – H. glycines DAF-12 receptor agonists, primary screen, cell-based, luminescence, HEK293, GAL4 fusion, UAS-luciferase; HEK293 GAL4-hgDAF12 UAS-luciferase reporter, agonist luminescence; normalized to butyrate control; activation, % at 6.8 µM; hit rate 1.8% among 370,000; AID 687014, 2013;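 active = activation above a cutoff set at the mean of all screened compounds plus 3 SD, cut at about 10% in these data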;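 note: 0% = DMSO wells and 100% = sodium butyrate wells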
hcDAF12 agonist – H. contortus DAF-12 nuclear receptor activators, primary screen, cell-based, luminescence, HEK293, lit1-tk-luc reporter; HEK293 hcDAF-12 lit1-tk-luc reporter; 0% DMSO, 100% Δ7-dafachronic acid; activation, % at 6.8 µM; hit rate 1.4% among 370,000;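 active = activation above the mean of all tested compounds plus 3 SD, cut at about 5.5% in these data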;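 note: 100% = response to 3 µM Δ7-dafachronic acid high control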
DAX1 inh-2 – DAX1 (NR0B1) inhibitors, primary screen, cell-based, HEK293, Gal4-DAX1, luciferase luminescence; HEK293 Gal4-DAX1 luciferase reporter; inhibition, % at 6.75 µM; AID 504766, 2011; hit rate 0.99% among 340,000; Nuclear receptor subfamily 0 group B member 1 (Homo sapiens), P51843;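 active = inhibition above the mean over all tested compounds plus 3 SD, cut at about 4.2% in these data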;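 note: 0% = DAX1-transfected cells with DMSO and 100% = empty-vector control cells with DMSO; inhibition shows as a rise in luminescence from relieved DAX1 repression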
Target sequence (P51843 207-470 limits assumed): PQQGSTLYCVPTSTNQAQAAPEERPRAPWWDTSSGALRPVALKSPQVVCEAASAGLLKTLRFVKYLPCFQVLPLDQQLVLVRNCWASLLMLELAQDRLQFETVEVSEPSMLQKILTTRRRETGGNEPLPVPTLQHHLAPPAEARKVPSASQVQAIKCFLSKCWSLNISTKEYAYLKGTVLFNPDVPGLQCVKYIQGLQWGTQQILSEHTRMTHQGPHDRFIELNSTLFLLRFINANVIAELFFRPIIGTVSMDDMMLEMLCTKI
ssDAF12 agonist – S. stercoralis DAF-12 nuclear receptor activators, primary screen, cell-based, luminescence, HEK293, GRIP1 co-expression, lit1-tk-luc; AID 652126, 2013; Nuclear hormone receptor DAF-12 (Strongyloides stercoralis); activation, % at 6.8 µM; hit rate 1% among 370,000; HEK293 ssDAF-12/GRIP1 lit1-tk-luc reporter; % of 3 µM dafachronic acid response;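 active = activation above the mean over all tested compounds plus 3 SD, cut at about 0.9% in these data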;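 note: 0% = DMSO-only wells and 100% = 3 µM delta7-dafachronic acid wells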
SMARCA2 activ – SMARCA2 (BRM) function activators, primary screen, cell-based, luminescence, high throughput. MG213 cells, MMTV-luciferase reporter, dexamethasone, overnight. activation, % at 9.1 µM. hit rate 1% among 370,000. AID 652017, 2013; in the data active = activation above about 7.8%;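 note: 0% = vehicle wells and 100% = reference activator wells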
An asterisk follows results filed as active; / = no result given. Rows were chosen to be rich in hits. Some 4.8% of all compounds tested hit in one or more screens of this group.

SMILES	DAX1 inh-1	hgDAF12 agonist	hcDAF12 agonist	DAX1 inh-2	ssDAF12 agonist	SMARCA2 activ
CCOc1ccc(NC(=S)NCc2ccc3c(c2)OCO3)cc1	-0.1	0.1	0.2	5.5*	-0.4	-1.4
COc1ccc([C@@]23CCN=C2c2[nH]c4ccccc4c2CCN3)c(N)c1	/	-1.0	5.0	/	-1.2	/
CN1C(c2ccccc2)CC2CN(c3ccccc3)C(=O)C21 (stereo unspecified)	-3.5	-4.9	-3.1	/	-1.9	-2.0
Cc1noc(C)c1NC(=O)Nc1ccc2c(c1)C(=O)N([C@H](C)CO)C[C@H](C)[C@@H](CN(C)S(=O)(=O)c1ccc(Cl)cc1)OCCCC[C@@H](C)O2	0.2	-2.0	-0.8	6.1*	-0.7	-4.4
CCc1nc(N2CCN(C(=O)CCl)CC2)c2c3c(sc2n1)CC(C)CC3 (stereo unspecified)	-0.5	0.5	-0.5	4.4*	-0.6	-3.8
CCOC(=O)c1c(NC(=O)CSc2n[nH]c(-c3ccco3)n2)sc(C)c1C	-0.8	0.0	-1.5	-0.6	-1.4	-3.5
CCN(Cc1ccncc1)C(=O)C(CO)c1ccccc1 (stereo unspecified)	1.2	11.5*	-2.7	-1.3	-0.8	-1.0
CC(C)(C)OC(=O)N(CCc1ccccc1)Cc1cccc(OCc2cccc(NC(=O)c3ccccc3)c2)c1	4.1*	1.1	0.5	-0.9	-1.1	-5.2
CCOc1ccc(NC(=O)/C=C/c2ccccc2)c([N+](=O)[O-])c1	-0.2	5.9	2.1	0.0	-0.2	7.2
O=C(N=C1c2ccccc2CN1c1cccc(Cl)c1)c1cccnc1	0.6	10.8*	3.5	-0.7	-0.1	-0.2
COc1ccc(NC(=O)C=C(C)C)cc1Cl	4.2*	10.0	3.1	0.6	-0.6	4.8
O=C1N/C(=C/c2ccsc2)C(=O)N1c1ccccc1	0.4	11.8*	0.1	2.8	-0.7	5.3
O=C(NN1C(=O)/C(=C/c2ccc(O)c(O)c2)SC1=S)c1ccccc1	0.3	-1.5	-0.6	0.9	1.2*	-2.7
COC(=O)c1[nH]c2ccc(F)cc2c1NS(=O)(=O)c1ccc(OC)cc1OC	-0.1	3.4	1.8	-0.4	1.1*	3.3
Cc1ccc(C)n1NC(=O)c1ccccc1[N+](=O)[O-]	0.2	3.5	-0.8	0.1	-0.8	-1.5
Cc1ccc(OC[C@@H](O)CN2CCC(C(O)(c3ccccc3)c3ccccc3)CC2)cc1	0.3	-0.9	0.8	/	-0.9	-5.0
N#Cc1cc(F)cc(OC[C@@H](O)CN2CCC(C(O)(c3ccccc3)c3ccccc3)CC2)c1	0.4	2.1	-1.8	/	-1.0	-0.9
CCOC(=O)C1=C(C(=O)OCC)C2N(Cc3ccc(C#N)cc3)c3ccccc3[C@@]23C[C@@H](C(=O)OC)N(S(=O)(=O)c2c(C)noc2C)C3=N1 (stereo partly specified)	-0.9	0.1	-0.9	/	-1.1	-2.6
COc1cccc(/C=C2\SC(=S)N(N3C(=O)CCCC3=O)C2=O)c1	0.4	0.1	-0.8	5.7*	-1.1	-4.6
Clc1cccc(Oc2ncc(CN3CCOCC3)s2)c1	0.3	4.0	0.8	1.3	-1.4	7.9*
C/C(=N\NC(=O)c1nn(C)cc1Br)c1cccc(NC(=O)C2CCCC2)c1	2.4	11.0*	1.3	1.7	-0.2	-0.3
Oc1ccc(CNc2cccnc2)c2cccnc12	/	1.2	-0.4	/	-1.3	/
CCc1nnc(NC(=O)CSc2nnc3c(n2)[nH]c2ccccc23)s1	0.1	0.6	-1.0	-0.4	1.8*	-1.7
COc1ccc(/C=N/NC(=O)CN2CCCC2)cc1	0.7	3.9	-0.4	0.6	-1.1	1.8
CCOC(=O)[C@]12CCCCC/C=C\1N(Cc1ccc(OC)cc1)C(=O)[C@H]2CC(=O)NCCC(C)C	0.6	-2.4	-0.4	/	0.3	-2.1
SMILES	DAX1 inh-1	hgDAF12 agonist	hcDAF12 agonist	DAX1 inh-2	ssDAF12 agonist	SMARCA2 activ
CCC(C#Cc1ccccc1)NCc1ccc(OC)cc1OC (stereo unspecified)	/	3.2	-1.3	/	-1.1	/
Cc1ccc(Nc2n[nH]c(=S)s2)cc1	0.7	6.4	2.4	2.2	0.1	-0.1
O=C(O)c1ccc(/C=N/Nc2cccc(C(F)(F)F)c2)cc1	4.3*	3.1	1.0	0.5	-0.9	7.6
COc1ccccc1CNC(=O)Cc1ccc(OC)c(OC)c1	-0.3	1.1	3.4	0.0	0.8	-0.7
Cc1ccccc1-n1nc2c(c1NC(=O)c1ccc(S(=O)(=O)N(C)C)cc1)CSC2	0.6	-1.6	5.9*	0.2	-0.6	2.6
CCCOc1ccccc1N1C(=O)CC(N(O)c2ccccc2)C1=O (stereo unspecified)	-0.6	1.4	0.9	-0.1	-1.8	-2.8
CCOC(=O)c1oc2ccc(CNCCO)c(Cl)c2c1C	2.8	7.8	6.1*	2.0	0.1	4.6
C[C@H]1COc2cccc(N3CCCC3)c2S(=O)(=O)N1C	-0.3	-1.6	-0.4	/	-0.9	4.2
COc1ccc(/C=N/NC(=O)c2ccccc2OC)cc1COc1ccccc1[N+](=O)[O-]	-1.3	-0.1	0.6	1.6	1.4*	1.5
Nc1ccc(S(=O)(=O)N2CCCC2)cc1	0.7	1.4	0.7	6.0*	-1.6	-0.3
CS(=O)(=O)Cc1ccc(C(=O)NC2CCN(Cc3ccccc3)C2)cc1 (stereo unspecified)	0.8	-0.5	1.1	4.2*	-0.5	2.9
CN(C)S(=O)(=O)c1cccc(C(=O)N/N=C\c2ccnc3ccccc23)c1	0.0	-1.6	-3.1	/	-0.1	-7.7
CC1=C(C)NC(=S)SC1	0.1	-0.7	5.6*	1.4	-0.7	-3.1
O=C(NCCN1CCC(n2c(=O)[nH]c3ccccc32)CC1)c1cccc(Cl)c1	-0.5	18.8*	-1.5	/	-0.7	-2.8
Cc1ccc(NS(=O)(=O)c2ccc(Cl)c(C(=O)Nc3cccc(C(=O)O)c3)c2)cc1	0.1	1.6	-0.6	5.4*	-0.5	-1.0
COc1ccc(/C=C2\SC(=S)N(N3C(=O)CCC3=O)C2=O)cc1O	-0.4	-1.7	-1.1	4.4*	-0.3	-4.2
O=C(Nc1ccc(-c2cn3ccsc3n2)cc1)C1CC1	2.5	9.5	1.9	0.4	0.0	1.8
Nc1ccn([C@@H]2O[C@H](C(=O)N[C@H](Cc3ccccc3)C(=O)N3CCSC3)[C@@H](O)[C@H]2O)c(=O)n1	-0.5	-3.2	0.4	/	-0.5	-2.6
COc1ccc(-c2cc3ccccc3n2CC(O)CN2CCC(C)CC2)cc1 (stereo unspecified)	2.8	2.9	5.7*	2.7	-0.1	-1.6
O=C(NN=Cc1ccco1)c1cccnc1	0.5	-1.0	-1.2	/	-1.0	-5.7
COC(=O)C1CN(CCc2ccccc2)CCS(=O)(=O)N1Cc1ccccc1F (stereo unspecified)	-0.7	0.5	-3.1	/	-1.0	-0.8
O=C(CSc1ccccn1)c1ccc(F)cc1	0.5	1.0	0.2	0.9	-0.6	1.8
